Compound in the test: CN[C@@H]1C[C@H]2O[C@@](C)([C@@H]1OC)n1c3ccccc3c3c4c(c5c6ccccc6n2c5c31)C(=O)NC4 [staurosporine]
As to the kind of experiment: log2 fold change of tryptic peptide abundance, ligand vs vehicle (limited proteolysis) (log2 ratio); higher = more trypsin-susceptible (destabilized). Particulars: ligand concentration: 20 uM; sample: mouse liver crude lysate; replicate design: treated separately.
Chain of UniProt P55096 (P55096 whole entry): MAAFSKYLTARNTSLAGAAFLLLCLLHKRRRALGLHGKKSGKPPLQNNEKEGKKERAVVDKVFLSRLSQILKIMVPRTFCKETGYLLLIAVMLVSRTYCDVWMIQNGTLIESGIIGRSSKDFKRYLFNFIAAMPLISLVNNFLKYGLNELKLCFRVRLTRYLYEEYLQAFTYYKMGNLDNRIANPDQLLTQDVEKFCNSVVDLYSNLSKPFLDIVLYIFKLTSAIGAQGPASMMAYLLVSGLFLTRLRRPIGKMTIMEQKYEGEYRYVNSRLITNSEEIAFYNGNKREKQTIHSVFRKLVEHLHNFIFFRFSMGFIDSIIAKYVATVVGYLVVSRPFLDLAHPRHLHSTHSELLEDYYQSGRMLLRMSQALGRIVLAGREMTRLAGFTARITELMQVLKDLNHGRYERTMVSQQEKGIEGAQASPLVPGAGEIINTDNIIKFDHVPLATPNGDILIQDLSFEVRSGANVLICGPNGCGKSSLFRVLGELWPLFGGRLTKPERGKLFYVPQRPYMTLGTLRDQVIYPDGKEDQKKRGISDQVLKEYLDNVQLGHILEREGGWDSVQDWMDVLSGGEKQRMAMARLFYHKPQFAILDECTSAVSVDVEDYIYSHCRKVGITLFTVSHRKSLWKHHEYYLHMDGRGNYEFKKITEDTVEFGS
Chain of UniProt A2ALW5 (A2ALW5 whole entry): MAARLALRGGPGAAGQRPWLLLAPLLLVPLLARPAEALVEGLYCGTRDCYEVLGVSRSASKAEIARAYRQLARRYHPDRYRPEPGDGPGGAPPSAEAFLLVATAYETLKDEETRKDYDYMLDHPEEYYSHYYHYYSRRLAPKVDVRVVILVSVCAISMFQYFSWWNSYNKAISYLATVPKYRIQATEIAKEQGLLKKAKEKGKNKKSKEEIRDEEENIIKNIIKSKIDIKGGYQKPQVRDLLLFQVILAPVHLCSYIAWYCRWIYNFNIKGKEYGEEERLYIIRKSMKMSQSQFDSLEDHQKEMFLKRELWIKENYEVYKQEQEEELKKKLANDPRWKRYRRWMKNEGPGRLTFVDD
Chain of UniProt Q60648 (Q60648 whole entry): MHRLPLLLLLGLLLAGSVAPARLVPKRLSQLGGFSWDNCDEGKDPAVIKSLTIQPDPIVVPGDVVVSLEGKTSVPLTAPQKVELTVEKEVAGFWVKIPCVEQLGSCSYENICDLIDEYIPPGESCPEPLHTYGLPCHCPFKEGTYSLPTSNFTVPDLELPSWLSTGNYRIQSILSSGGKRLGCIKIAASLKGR
Chain of UniProt Q8VDP6 (Q8VDP6 whole entry): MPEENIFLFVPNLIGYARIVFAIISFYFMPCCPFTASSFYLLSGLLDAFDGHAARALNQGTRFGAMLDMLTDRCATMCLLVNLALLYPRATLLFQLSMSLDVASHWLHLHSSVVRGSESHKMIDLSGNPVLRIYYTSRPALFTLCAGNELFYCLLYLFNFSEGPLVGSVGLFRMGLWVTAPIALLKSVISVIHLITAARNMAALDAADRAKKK
Chain of UniProt Q9WUN2 (Q9WUN2 whole entry): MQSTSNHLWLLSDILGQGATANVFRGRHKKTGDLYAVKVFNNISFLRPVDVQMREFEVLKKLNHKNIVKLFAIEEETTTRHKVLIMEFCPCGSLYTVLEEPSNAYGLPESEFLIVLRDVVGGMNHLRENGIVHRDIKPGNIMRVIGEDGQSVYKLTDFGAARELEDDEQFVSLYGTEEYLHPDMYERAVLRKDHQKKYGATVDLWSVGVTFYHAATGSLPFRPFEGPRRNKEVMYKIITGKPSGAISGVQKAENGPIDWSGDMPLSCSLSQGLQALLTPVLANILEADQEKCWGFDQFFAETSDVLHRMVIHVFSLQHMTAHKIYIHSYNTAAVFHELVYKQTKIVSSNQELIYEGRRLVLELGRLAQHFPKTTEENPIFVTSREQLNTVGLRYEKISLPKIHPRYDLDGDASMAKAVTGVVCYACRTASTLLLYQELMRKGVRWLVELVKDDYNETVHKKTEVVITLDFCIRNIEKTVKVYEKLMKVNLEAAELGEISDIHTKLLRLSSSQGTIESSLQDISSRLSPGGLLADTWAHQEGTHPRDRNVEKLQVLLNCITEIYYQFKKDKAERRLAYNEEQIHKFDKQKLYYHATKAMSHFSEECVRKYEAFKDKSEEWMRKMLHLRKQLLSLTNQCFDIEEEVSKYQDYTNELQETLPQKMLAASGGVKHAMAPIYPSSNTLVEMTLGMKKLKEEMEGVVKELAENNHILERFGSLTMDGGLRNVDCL
Chain of UniProt P47811 (P47811 whole entry): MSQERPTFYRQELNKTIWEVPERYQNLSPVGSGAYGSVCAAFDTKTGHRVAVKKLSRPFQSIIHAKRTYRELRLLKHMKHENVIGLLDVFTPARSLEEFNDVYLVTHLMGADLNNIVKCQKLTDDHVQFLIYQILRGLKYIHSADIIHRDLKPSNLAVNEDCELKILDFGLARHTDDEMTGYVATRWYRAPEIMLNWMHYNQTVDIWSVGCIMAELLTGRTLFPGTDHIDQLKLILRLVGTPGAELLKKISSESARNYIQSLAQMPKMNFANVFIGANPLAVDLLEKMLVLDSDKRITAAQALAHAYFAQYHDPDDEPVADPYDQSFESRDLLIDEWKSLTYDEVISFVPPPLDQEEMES
Chain of UniProt Q91YH5 (Q91YH5 whole entry): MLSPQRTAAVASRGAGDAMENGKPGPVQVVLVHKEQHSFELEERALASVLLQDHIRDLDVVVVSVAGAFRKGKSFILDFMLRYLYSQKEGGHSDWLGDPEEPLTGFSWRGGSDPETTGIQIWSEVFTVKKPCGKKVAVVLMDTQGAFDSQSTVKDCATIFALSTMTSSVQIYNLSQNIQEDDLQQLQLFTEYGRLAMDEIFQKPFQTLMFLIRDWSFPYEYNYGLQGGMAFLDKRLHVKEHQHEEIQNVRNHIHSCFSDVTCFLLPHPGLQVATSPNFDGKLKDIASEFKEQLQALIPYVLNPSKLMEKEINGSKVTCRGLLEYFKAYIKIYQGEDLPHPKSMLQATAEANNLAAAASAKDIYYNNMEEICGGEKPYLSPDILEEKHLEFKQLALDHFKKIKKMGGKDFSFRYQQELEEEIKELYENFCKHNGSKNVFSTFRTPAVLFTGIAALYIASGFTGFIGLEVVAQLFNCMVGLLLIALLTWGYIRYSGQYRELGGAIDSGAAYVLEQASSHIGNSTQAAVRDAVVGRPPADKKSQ
Chain of UniProt Q61161 (Q61161 whole entry): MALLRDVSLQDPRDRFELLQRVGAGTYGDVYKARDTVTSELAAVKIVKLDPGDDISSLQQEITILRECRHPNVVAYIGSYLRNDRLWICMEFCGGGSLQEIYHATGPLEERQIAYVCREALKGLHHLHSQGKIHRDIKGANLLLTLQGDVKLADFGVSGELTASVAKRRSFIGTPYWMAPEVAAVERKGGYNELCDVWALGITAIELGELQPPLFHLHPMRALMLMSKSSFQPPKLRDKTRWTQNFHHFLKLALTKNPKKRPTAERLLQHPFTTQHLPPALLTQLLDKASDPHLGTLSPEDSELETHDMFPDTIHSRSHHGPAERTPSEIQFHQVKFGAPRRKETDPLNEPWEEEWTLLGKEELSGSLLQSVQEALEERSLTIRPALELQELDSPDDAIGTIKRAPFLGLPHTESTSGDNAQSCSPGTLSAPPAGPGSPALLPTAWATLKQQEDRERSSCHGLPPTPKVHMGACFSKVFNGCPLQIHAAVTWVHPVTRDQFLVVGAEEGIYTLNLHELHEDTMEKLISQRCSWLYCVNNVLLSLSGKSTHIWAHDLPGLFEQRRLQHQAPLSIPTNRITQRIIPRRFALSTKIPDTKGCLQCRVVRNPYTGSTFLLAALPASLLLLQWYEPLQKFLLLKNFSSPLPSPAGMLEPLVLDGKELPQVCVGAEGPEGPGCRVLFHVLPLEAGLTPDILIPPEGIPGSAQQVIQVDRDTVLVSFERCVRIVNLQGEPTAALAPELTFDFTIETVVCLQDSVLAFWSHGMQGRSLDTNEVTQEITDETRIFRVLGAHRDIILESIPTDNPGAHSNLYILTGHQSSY
Chain of UniProt P18653 (P18653 whole entry): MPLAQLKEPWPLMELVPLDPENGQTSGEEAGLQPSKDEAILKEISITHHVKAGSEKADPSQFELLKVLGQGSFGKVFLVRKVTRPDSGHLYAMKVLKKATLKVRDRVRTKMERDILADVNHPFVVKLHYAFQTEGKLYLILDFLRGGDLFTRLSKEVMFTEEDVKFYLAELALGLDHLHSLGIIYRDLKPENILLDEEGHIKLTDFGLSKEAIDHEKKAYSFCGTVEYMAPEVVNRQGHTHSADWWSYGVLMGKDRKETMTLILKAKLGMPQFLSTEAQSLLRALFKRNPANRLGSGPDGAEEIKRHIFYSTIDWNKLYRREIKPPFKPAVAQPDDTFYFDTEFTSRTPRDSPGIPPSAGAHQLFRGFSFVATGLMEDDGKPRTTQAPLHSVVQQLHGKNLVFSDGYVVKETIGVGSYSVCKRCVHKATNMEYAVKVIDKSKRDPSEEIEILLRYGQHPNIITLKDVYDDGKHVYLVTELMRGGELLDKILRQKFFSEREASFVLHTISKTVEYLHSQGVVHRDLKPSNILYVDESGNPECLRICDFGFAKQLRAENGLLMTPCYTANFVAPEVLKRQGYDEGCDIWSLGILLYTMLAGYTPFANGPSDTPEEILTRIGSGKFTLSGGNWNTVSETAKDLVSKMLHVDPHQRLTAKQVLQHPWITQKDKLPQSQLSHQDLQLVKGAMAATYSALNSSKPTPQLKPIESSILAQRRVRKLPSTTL
Chain of UniProt Q62393 (Q62393 whole entry): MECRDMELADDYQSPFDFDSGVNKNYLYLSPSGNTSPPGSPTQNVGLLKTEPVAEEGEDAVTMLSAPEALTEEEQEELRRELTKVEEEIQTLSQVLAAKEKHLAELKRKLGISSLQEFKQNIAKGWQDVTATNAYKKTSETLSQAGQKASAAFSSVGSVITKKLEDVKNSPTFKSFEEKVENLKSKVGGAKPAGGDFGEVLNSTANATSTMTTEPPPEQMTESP
Chain of UniProt Q61268 (Q61268 whole entry): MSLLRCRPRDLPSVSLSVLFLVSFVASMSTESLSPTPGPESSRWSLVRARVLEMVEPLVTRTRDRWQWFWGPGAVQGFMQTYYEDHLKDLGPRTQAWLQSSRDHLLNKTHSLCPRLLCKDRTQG
On to “UniProt P05132 (peptide sequence: CGKEFTEF, peptide start residue: 344)”, for which the log2 fold change was 2.36.
The figure for “UniProt Q91YH5 (peptide sequence: ALASVLLQDHIR, peptide start residue: 45)” is 0.309; for “UniProt P11440 (peptide sequence: IGEGTYGVVYK, peptide start residue: 10)” it is -2.03.
Turning to “UniProt A2ALW5 (peptide sequence: WIYNFNIK, peptide start residue: 263)”, the log2 fold change turned out to be 0.844.
For “UniProt Q920L1 (peptide sequence: VAPLVQSLCAK, peptide start residue: 402)”, the log2 fold change was 0.439.
The figure for “UniProt Q8CC86 (peptide sequence: VCLYLGLEEQEPHPGER, peptide start residue: 253)” is -0.575; for “UniProt Q99KH8 (peptide sequence: GEPPHSELHPMK, peptide start residue: 215)” it is -1.74; for “UniProt Q8VDP6 (peptide sequence: MIDLSGNPVLR, peptide start residue: 122)” it is 0.341.
Turning to “UniProt Q8K0D0 (peptide sequence: SKLTENLVALK, peptide start residue: 140)”, the log2 fold change is -2.51.
The figure for “UniProt Q04735 (peptide sequence: LEHEEGAPCTAIR, peptide start residue: 154)” is -2.38; for “UniProt Q8C5L7 (peptide sequence: NGAQIAEGFR, peptide start residue: 267)” it is 0.659.
The figure for “UniProt P19157 (peptide sequence: AFLSSPEHVNRPINGNGK, peptide start residue: 192)” is -0.521; for “UniProt Q3UU96 (peptide sequence: LHREDFEILK, peptide start residue: 72)” it is -1.65; for “UniProt Q03963 (peptide sequence: DLKPGNIFLVDER, peptide start residue: 376)” it is -1.55.
The figure for “UniProt P55096 (peptide sequence: EKQTIHSVFRK, peptide start residue: 288)” is 0.493; for “UniProt Q3UYH7 (peptide sequence: SLLEGLLQR, peptide start residue: 423)” it is -0.733.
Consider “UniProt Q9JI11 (peptide sequence: ATATQLLQHPFVK, peptide start residue: 270)”, for which the log2 fold change is -3.07.
The figure for “UniProt Q9WUN2 (peptide sequence: VFNNISFLRPVDVQMR, peptide start residue: 39)” is -2.34; for “UniProt Q9D2C7 (peptide sequence: MNIFDRK, peptide start residue: 1)” it is 0.348.
Regarding “UniProt P56657 (peptide sequence: NHMPYTNAMVHEVQR, peptide start residue: 343)”, the log2 fold change was -0.322.
In the case of “UniProt P47811 (peptide sequence: NYIQSLAQMPK, peptide start residue: 257)”, the log2 fold change came to 0.32.
As for “UniProt Q8VI63 (peptide sequence: ITDFEFK, peptide start residue: 35)”, the log2 fold change turned out to be 0.579.
The figure for “UniProt Q5EG47 (peptide sequence: DLKPENVLLDAHMNAK, peptide start residue: 150)” is -4.22; for “UniProt Q61036 (peptide sequence: ELLQHPFLK, peptide start residue: 493)” it is -2.37.
For “UniProt Q61083 (peptide sequence: LLGQGAFGR, peptide start residue: 361)”, the log2 fold change is -1.9.
Take “UniProt Q60648 (peptide sequence: IQSILSSGGK, peptide start residue: 170)”: the log2 fold change is -0.484.
In the case of “UniProt Q99LC5 (peptide sequence: TIYAGNALCTVK, peptide start residue: 147)”, the log2 fold change came out at 0.35.
In the case of “UniProt P22315 (peptide sequence: LFLDRDLMTLPIQNK, peptide start residue: 91)”, the log2 fold change is -1.03.
For the target “UniProt P22907 (peptide sequence: ELENALEKNEVDLVVHSLK, peptide start residue: 80)”, the log2 fold change is -0.802.
In the case of “UniProt Q91V04 (peptide sequence: EHSAFQAPPVKR, peptide start residue: 325)”, the log2 fold change is 3.7.
Consider “UniProt O08648 (peptide sequence: IFEGIKHPNLVR, peptide start residue: 1382)”, for which the log2 fold change is -0.814.
For “UniProt Q62393 (peptide sequence: GWQDVTATNAYK, peptide start residue: 125)”, the log2 fold change amounted to 0.581.
On to “UniProt Q61268 (peptide sequence: TQAWLQSSR, peptide start residue: 94)”, for which the log2 fold change stood at 0.77.
Take “UniProt P18653 (peptide sequence: ADPSQFELLK, peptide start residue: 57)”: the log2 fold change is -1.44.
In the case of “UniProt P30681 (peptide sequence: MSSYAFFVQTCREEHK, peptide start residue: 13)”, the log2 fold change was -0.185.
As to “UniProt Q61161 (peptide sequence: GLHHLHSQGK, peptide start residue: 123)”, the log2 fold change was -1.65.
On to “UniProt P51881 (peptide sequence: KGTDIMYTGTLDCWRK, peptide start residue: 245)”, for which the log2 fold change amounted to 0.454.
On to “UniProt Q91VJ4 (peptide sequence: DTGHVYAMK, peptide start residue: 110)”, for which the log2 fold change was -3.23.

Values taken from the supplement of paper PMC12819154, “High-throughput peptide-centric local stability assay extends protein–ligand identification to membrane proteins, tissues and bacteria” (Nature Structural & Molecular Biology, 2025).
